A short description of assay [1]: antimalarial activity against Dd2 strain (AID 2302;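 active = growth inhibition above 50% at the single 2 µM test dose, taken to imply half-maximal potency below 2 µM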;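 note: 0% = DMSO untreated growth and 100% = chloroquine plus artemisinin killed control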). Particulars: P. falciparum Dd2 in RBCs, LDH growth readout, 72 h; at 2 µM; stronger effect = higher value.
A short description of assay [2]: human hepatoma cell viability loss – ATP luminescence, cytotoxicity control for P. falciparum antimalarial project, primary screen (AID 2303;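 active = inhibition above 50%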;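 note: 0% = DMSO wells and 100% = digitonin-killed cells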). The conditions noted are these: HepG2 viability, 24-48 h, at 10 µM, stronger effect = higher value.
The target of assay [3] is L-lactate dehydrogenase (Plasmodium falciparum (isolate CDC / Honduras)) (UniProt Q27743). Put plainly: PfLDH activity inhibition – cell lysate, 3D7 strain, counter-screen for P. falciparum growth inhibition project (AID 2304).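 Note: 0% = vehicle and 100% = reference inhibitor.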 The conditions noted are these: P. falciparum 3D7 crude extract, LDH APAD/NBT absorbance; at 2 µM; stronger effect = higher value. For orientation: The purpose of a counterscreen is to sort out artefacts and off-target activity.
Chain of L-lactate dehydrogenase (Plasmodium falciparum (isolate CDC / Honduras)) (Q27743 whole entry, looked up): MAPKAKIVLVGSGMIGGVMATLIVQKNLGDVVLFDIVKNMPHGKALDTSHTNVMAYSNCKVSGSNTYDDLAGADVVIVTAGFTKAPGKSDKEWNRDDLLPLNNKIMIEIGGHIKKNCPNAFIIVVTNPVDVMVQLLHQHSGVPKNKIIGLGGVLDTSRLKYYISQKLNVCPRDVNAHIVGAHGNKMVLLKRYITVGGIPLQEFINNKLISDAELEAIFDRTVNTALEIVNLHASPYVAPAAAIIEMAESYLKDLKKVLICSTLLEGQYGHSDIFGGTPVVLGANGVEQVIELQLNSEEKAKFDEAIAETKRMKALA

Assay [4] can be described thus: inhibition of 3D7 malaria parasite growth – strain 3D7 (AID 2306).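 Note: 0% = DMSO wells and 100% = chloroquine plus artemisinin control wells.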 The conditions noted are these: P. falciparum 3D7 erythrocytic growth, LDH absorbance, 72 h; at 2 µM; stronger effect = higher value.
Assay [5] deals with Calcium-dependent protein kinase 1 (Plasmodium falciparum (isolate 3D7)) (UniProt P62344). In words: PfCDPK1 kinase inhibitors, biochemical, TCAMS library (AID 1159585; cut-off not given, nearly all actives have IC50 up to about 0.98 µM;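 note: inhibitors leave more ATP so luminescence rises with inhibition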). Particulars: recombinant PfCDPK1, Kinase-Glo ATP depletion luminescence.
Chain of Calcium-dependent protein kinase 1 (Plasmodium falciparum (isolate 3D7)) (P62344 whole entry, looked up): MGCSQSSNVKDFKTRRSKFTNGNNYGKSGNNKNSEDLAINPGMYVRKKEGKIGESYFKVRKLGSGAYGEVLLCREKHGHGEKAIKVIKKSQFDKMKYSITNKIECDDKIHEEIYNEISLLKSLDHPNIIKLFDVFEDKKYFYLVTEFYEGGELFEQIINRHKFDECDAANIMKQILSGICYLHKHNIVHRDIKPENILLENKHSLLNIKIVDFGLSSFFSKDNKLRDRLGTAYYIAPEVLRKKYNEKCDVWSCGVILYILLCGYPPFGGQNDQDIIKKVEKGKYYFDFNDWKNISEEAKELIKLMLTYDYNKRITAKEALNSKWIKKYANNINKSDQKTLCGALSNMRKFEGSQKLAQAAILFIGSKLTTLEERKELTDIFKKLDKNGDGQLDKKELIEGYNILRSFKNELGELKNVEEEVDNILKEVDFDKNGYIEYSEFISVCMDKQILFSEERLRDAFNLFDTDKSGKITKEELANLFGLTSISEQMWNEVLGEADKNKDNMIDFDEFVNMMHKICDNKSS
For assay [6], the target named is Plasmodium falciparum protein kinase 6 (PK6, PF3D7_1337100) (UniProt Q8IDW1). Put plainly: PfPK6 kinase inhibitors, biochemical, TCAMS library (AID 1159586). The conditions noted are these: recombinant PfPK6, Kinase-Glo ATP depletion luminescence. On the technique in general: In Kinase-Glo more light means more ATP remaining.
Chain of Plasmodium falciparum protein kinase 6 (PK6, PF3D7_1337100) (Q8IDW1 1-305): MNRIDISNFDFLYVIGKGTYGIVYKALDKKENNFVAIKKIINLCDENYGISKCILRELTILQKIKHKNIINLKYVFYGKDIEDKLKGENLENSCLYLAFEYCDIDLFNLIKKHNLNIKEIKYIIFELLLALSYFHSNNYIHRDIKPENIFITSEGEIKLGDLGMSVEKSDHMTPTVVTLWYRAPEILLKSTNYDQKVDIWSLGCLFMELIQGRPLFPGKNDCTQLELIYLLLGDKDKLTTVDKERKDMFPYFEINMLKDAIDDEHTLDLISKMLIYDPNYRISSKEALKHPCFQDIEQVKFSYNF
For assay [7], the target named is Protein kinase 7 (PK7), Plasmodium falciparum 3D7 (PF3D7_0213400) (UniProt Q7YTF7). Put plainly: inhibition of Plasmodium PK7 catalytic activity – biochemical, TCAMS antimalarial set, Kinase-Glo luminescence (AID 1159587). The conditions noted are these: recombinant PfPK7, Kinase-Glo ATP depletion luminescence.
Chain of Protein kinase 7 (PK7), Plasmodium falciparum 3D7 (PF3D7_0213400) (Q7YTF7 1-343): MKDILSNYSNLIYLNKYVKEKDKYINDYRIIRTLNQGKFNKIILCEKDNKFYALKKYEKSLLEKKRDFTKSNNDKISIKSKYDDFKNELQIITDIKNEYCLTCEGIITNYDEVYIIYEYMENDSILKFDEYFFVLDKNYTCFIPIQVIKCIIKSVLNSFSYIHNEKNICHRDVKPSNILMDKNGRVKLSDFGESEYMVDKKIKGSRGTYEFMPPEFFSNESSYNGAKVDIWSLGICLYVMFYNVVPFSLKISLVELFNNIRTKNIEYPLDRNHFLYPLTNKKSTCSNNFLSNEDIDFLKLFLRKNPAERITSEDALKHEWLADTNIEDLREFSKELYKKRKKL
The target of assay [8] is Calcium-dependent protein kinase 4 (Plasmodium falciparum (isolate 3D7)) (UniProt Q8IBS5). Put plainly: PfCDPK4 kinase inhibitors, biochemical, TCAMS library (AID 1159588; cut-off not given, nearly all actives have IC50 up to about 0.91 µM). The conditions noted are these: recombinant PfCDPK4, Kinase-Glo ATP depletion luminescence.
Chain of Calcium-dependent protein kinase 4 (Plasmodium falciparum (isolate 3D7)) (Q8IBS5 whole entry, looked up): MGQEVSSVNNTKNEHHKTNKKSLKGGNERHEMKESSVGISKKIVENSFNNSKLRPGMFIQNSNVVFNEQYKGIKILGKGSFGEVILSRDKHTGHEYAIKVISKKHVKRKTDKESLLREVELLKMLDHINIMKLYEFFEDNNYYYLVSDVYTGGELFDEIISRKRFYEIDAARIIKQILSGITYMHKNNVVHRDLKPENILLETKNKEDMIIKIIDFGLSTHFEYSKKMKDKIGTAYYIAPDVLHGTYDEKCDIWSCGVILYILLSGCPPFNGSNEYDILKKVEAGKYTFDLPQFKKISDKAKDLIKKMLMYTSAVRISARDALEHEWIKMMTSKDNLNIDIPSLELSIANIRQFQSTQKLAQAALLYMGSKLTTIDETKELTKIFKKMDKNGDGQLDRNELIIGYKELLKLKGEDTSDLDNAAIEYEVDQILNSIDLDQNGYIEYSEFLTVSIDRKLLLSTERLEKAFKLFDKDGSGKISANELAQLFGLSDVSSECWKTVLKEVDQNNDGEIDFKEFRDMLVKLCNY

Among the data in PubChem BioAssay are growth inhibition, inhibition and outcome values, retold here.

Structures are written as SMILES. Values without a mark were called inactive. For some of these results: Measured potencies and affinities stand elsewhere. The source made the active and inactive calls. Unless noted, the rule behind the calls is not given here.

Take `OCCN1CCN(Cc2ccc(-c3ccc(-c4nc5ccccc5[nH]4)cc3)cc2)CC1`: the growth inhibition in assay [1] was 58% (active); in assay [4] it was 100% (active). For the same compound, the inhibition is 6% in assay [2] and -1% in assay [3]. Moreover, the outcome in assay [5], in assay [6], in assay [7] and in assay [8] was inactive.
Regarding `Cn1cnc2c(Nc3ccncc3)nc(-c3ccc4ccccc4c3)nc21`, the growth inhibition in assay [1] was 66% (active); in assay [4] it was 96% (active). Besides, the inhibition in assay [2] was 55% (active); in assay [3], 7%. For the same compound, the result in assay [5], in assay [6], in assay [7] and in assay [8] was inactive.
For `CC(=O)N[C@H](C(=O)Nc1ccc(-c2ccc(-c3nc4ccc(C(F)(F)F)cc4[nH]3)cc2)cc1)C(C)C`, the growth inhibition in assay [1] is 76% (active); in assay [4], 88% (active). In addition, the inhibition was 24% in assay [2] and 7% in assay [3]. For the same compound, the outcome in assay [5], in assay [6], in assay [7] and in assay [8] was inactive.
In the case of `Cc1ccccc1N1CCN(c2ncc(C(=O)NC3CC3)cc2Cl)CC1`, the growth inhibition was 96% (active) in assay [1] and 91% (active) in assay [4]. The inhibition in assay [2] was 23%; in assay [3] it was -2%. Besides, the result in assay [5], in assay [6], in assay [7] and in assay [8] was inactive.
As for `O=C(Cn1c(CCc2cccc(F)c2F)nc(=O)c2ccccc21)N(CCN1CCCCC1)Cc1ccc(-c2ccc(C(F)(F)F)cc2)cc1`, the growth inhibition in assay [1] was 89% (active); in assay [4], 101% (active). For the same compound, the inhibition in assay [2] is 32%; in assay [3], 4%. Further, the outcome in assay [5], in assay [6], in assay [7] and in assay [8] was inactive.
Regarding `COc1ccc2nccc([C@@H](O)CN3CCC(NC(=O)Cn4nc(-c5ccc(C(F)(F)F)cc5)ccc4=O)CC3)c2c1`, the growth inhibition was 90% (active) in assay [1] and 100% (active) in assay [4]. Further, the inhibition in assay [2] was 12%; in assay [3] it was -3%. Besides, the outcome in assay [5], in assay [6], in assay [7] and in assay [8] was inactive.
With `FC(F)(F)c1ccc2nc(-c3ccc(-c4ccc(CNCCc5ccncc5)cc4)cc3)[nH]c2c1`, the growth inhibition in assay [1] and in assay [4] was 100% (active) each time. Moreover, the inhibition in assay [2] was 26%; in assay [3] it was 6%. Moreover, the outcome in assay [5], in assay [6], in assay [7] and in assay [8] was inactive.
Take `O=C(CN1CCN(C(C(=O)Nc2cc(C(F)(F)F)ccc2Cl)c2ccccc2)CC1)NC1CC1` (stereo not given): the growth inhibition is 93% (active) in assay [1] and 95% (active) in assay [4]. Moreover, the inhibition in assay [2] was -6%; in assay [3] it was -3%. The outcome in assay [5], in assay [6], in assay [7] and in assay [8] was inactive.
For the compound `CN(C)c1ccc2c(c1)Sc1cc(N(C)C)ccc1N2C(=O)CCCC(=O)O`, the growth inhibition in assay [1] is 81% (active); in assay [4], 96% (active). The figures for the inhibition in assay [2] and in assay [3] were -4% and -6%, respectively. The result in assay [5], in assay [6], in assay [7] and in assay [8] was inactive.
With `N#CCSc1nnc(-c2ccccc2)c2ccccc12`, the values for the growth inhibition in assay [1] and in assay [4] were 73% (active) and 84% (active), respectively. Moreover, the inhibition in assay [2] is 5%; in assay [3], -1%. For the same compound, the result in assay [5], in assay [6], in assay [7] and in assay [8] was inactive.
With `CC[C@H](C)CNC(=O)c1ccnc(-c2ccc(CNC3Cc4ccccc4C3)cc2)c1`, the results for the growth inhibition in assay [1] and in assay [4] were 87% (active) and 102% (active), respectively. Further, the inhibition in assay [2] is 18%; in assay [3] it was -3%. For the same compound, the result in assay [5], in assay [6], in assay [7] and in assay [8] was inactive.
In the case of `O=[N+]([O-])c1nc(Br)n(Cc2ccc(Cl)cc2)n1`, the growth inhibition is 95% (active) in assay [1] and 96% (active) in assay [4]. Further, the figures for the inhibition in assay [2] and in assay [3] were -3% and -1%, respectively. Also, the result in assay [5], in assay [6], in assay [7] and in assay [8] was inactive.
With `CN(C)CCC1CCCc2ccc(NC(=O)Nc3ccc(-c4ccncc4)c4ccccc34)cc21` (stereo not given), the growth inhibition is 27% in assay [1] and 89% (active) in assay [4]. Further, the figures for the inhibition in assay [2] and in assay [3] were 34% and 6%, respectively. Moreover, the result in assay [5], in assay [6], in assay [7] and in assay [8] was inactive.
In the case of `CCOC(=O)c1c(CSc2ccccc2)oc2cc(CN(C)C)c(O)c(Cl)c12`, the values for the growth inhibition in assay [1] and in assay [4] were 70% (active) and 99% (active), respectively. Also, the inhibition in assay [2] was 12%; in assay [3] it was -4%. The result in assay [5], in assay [6], in assay [7] and in assay [8] was inactive.
With `CN(C)CCN1CCN(Cc2cccc(-c3csc(-c4nc5ccccc5[nH]4)c3)c2)CC1`, the results for the growth inhibition in assay [1] and in assay [4] were 97% (active) and 100% (active), respectively. Further, the inhibition in assay [2] is 28%; in assay [3] it was -5%. In addition, the result in assay [5], in assay [6], in assay [7] and in assay [8] was inactive.
As to `COc1ccc(CC(=O)NC(CCCN2CCC(c3ccccc3)CC2)c2ccc(Cl)c(Cl)c2)cc1OC` (stereo not given), the growth inhibition in assay [1] was 57% (active); in assay [4], 82% (active). In addition, the inhibition was 28% in assay [2] and -7% in assay [3]. The outcome in assay [5], in assay [6], in assay [7] and in assay [8] was inactive.
As for `COc1cc(C2CCN(CCCCNC(=O)c3ccc(NC(=O)c4cc(C(F)(F)F)cc(C(F)(F)F)c4)cc3)CC2)ccc1OC(C)C`, the growth inhibition in assay [1] and in assay [4] was 100% (active) each time. Besides, the inhibition was 21% in assay [2] and 4% in assay [3]. The outcome in assay [5], in assay [6], in assay [7] and in assay [8] was inactive.
Take `CC(C)n1c(CC2CCN(CC3CCN(C(=O)/C=C/c4ccc(Cl)c(Cl)c4)CC3)CC2)nc2ccccc21`: the growth inhibition is 23% in assay [1] and 101% (active) in assay [4]. In addition, the results for the inhibition in assay [2] and in assay [3] were 19% and -3%, respectively. For the same compound, the outcome in assay [5], in assay [6], in assay [7] and in assay [8] was inactive.
As to `Cc1cc(C)c(C(=O)Nc2n[nH]c3nnc(-c4cccc(F)c4F)cc23)c(C)c1`, the growth inhibition in assay [1] is -4%; in assay [4], 90% (active). In addition, the figures for the inhibition in assay [2] and in assay [3] were -2% and -4%, respectively. The outcome in assay [5], in assay [6], in assay [7] and in assay [8] was inactive.
Consider `CCC(O)c1ccc(Br)cc1NC(=O)c1cccc(Cl)c1` (stereo not given), for which the growth inhibition in assay [1] is 52% (active); in assay [4] it was 80% (active). In addition, the inhibition in assay [2] is -3%; in assay [3], -5%. The result in assay [5], in assay [6], in assay [7] and in assay [8] was inactive.

The inhibition is the drop in the measured response relative to a control, in per cent.
